Measurements reported in the supplement of paper PMC12067926.
Unmarked numbers belong to inactive results.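 The calls were made as follows: active = growth AUC significantly below the DMSO wells by Dunnett test; inactive = the rest.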

What was measured:
Experiment in all cases: relative growth (AUC of 72 h growth curve relative to DMSO control, dAUC) (ratio); higher = more growth (less inhibition), active = hit call of the paper
Details in all cases: 20 µM
[1] = test system: Aeromonas 1 (Aeromonas sp. AE235)
Outline: (§1)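 For relative growth (dAUC), the spline-integrated area under the growth curve was divided by the mean of the DMSO controls. Results were averaged over three biological replicates. Each replicate used a 1:100 dilution, into 96-well plates holding each chemical at 20 µM (1% DMSO), of isolates from Icelandic stream sediments and Silwood Park soil or whole sediment communities that had been grown to carrying capacity in Luria–Bertani medium. Plates were shaken briefly before each hourly A600 reading over 72 h.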

[2] = test system: Aeromonas 2 (Aeromonas sobria)
Outline: as §1

[3] = test system: Aeromonas 3 (Aeromonas popoffii)
Outline: as §1

[4] = test system: Argrobacterium 1 (Agrobacterium sp.)
Outline: as §1

[5] = test system: Arthrobacter 1 (Arthrobacter humicola)
Outline: as §1

[6] = test system: Arthrobacter 2 (Arthrobacter humicola)
Outline: as §1

[7] = test system: Arthrobacter 3 (Arthrobacter sp.)
Outline: as §1

Community 10 = test system: Community 10
Outline: as §1

Community 4 = test system: Community 4
Outline: as §1

Community 6 = test system: Community 6
Outline: as §1

Community 7 = test system: Community 7
Outline: as §1

Community 8 = test system: Community 8
Outline: as §1

Community 9 = test system: Community 9
Outline: as §1

[8] = test system: Flavobacterium 1 (Flavobacterium glaciei)
Outline: as §1

[9] = test system: Flavobacterium 2 (Flavobacterium succinicans)
Outline: as §1

[10] = test system: Hymenobacter 1 (Hymenobacter glaciei)
Outline: as §1

[11] = test system: Microbacterium 1 (Microbacterium arborescens)
Outline: as §1

[12] = test system: Neobacillus 1 (Neobacillus soli)
Outline: as §1

[13] = test system: Oryzobacter 1 (Oryzobacter terrae)
Outline: as §1

[14] = test system: Paenibacillus 1 (Paenibacillus castaneae)
Outline: as §1

| Structure (SMILES) | relative growth [1] | relative growth [2] | relative growth [3] | relative growth [4] | relative growth [5] | relative growth [6] | relative growth [7] | relative growth (Community 10) | relative growth (Community 4) | relative growth (Community 6) | relative growth (Community 7) | relative growth (Community 8) | relative growth (Community 9) | relative growth [8] | relative growth [9] | relative growth [10] | relative growth [11] | relative growth [12] | relative growth [13] | relative growth [14] |
| --- | --- | --- | --- | --- | --- | --- | --- | --- | --- | --- | --- | --- | --- | --- | --- | --- | --- | --- | --- | --- |
| CCCN(CCOc1c(Cl)cc(Cl)cc1Cl)C(=O)n1ccnc1 | 1.02 | 0.971 | 1 | 1.01 | 0.702 | 0.209 (active) | 0.352 (active) | 0.868 | 0.934 | 0.982 | 0.969 | 1.02 | 0.998 | 0.335 (active) | 0.935 | 0.75 | 0.953 | 1.05 | 0.236 (active) | 0.59 (active) |
| CS(=O)(=O)NC(=O)c1cc(Oc2ccc(C(F)(F)F)cc2Cl)ccc1[N+](=O)[O-] | 1.02 | 1.02 | 1.03 | 1.02 | 0.905 | 1.07 | 1.05 | 1.09 | 1.02 | 1.03 | 1.04 | 1.05 | 1.07 | 1.06 | 1.02 | 1.04 | 1.03 | 1.02 | 0.957 | 1.03 |
| CCC(C)c1ccccc1OC(=O)NC (stereo not given) | 1 | 0.975 | 0.991 | 1.06 | 0.921 | 1.08 | 1.08 | 1.08 | 1.06 | 1.07 | 1.02 | 1.05 | 1.07 | 1.11 | 1.02 | 0.856 | 1.04 | 1.06 | 0.993 | 1 |
| CCc1cnc(C2=NC(C)(C(C)C)C(=O)N2)c(C(=O)O)c1 (stereo not given) | 0.969 | 0.981 | 1 | 0.95 | 0.895 | 0.959 | 0.932 | 1.1 | 1.03 | 1.04 | 1.05 | 1.03 | 0.98 | 0.988 | 1.03 | 1.09 | 1.04 | 1.01 | 0.96 | 1.02 |
| O=C(O)c1nc(Cl)ccc1Cl | 0.95 | 0.943 | 0.997 | 0.946 | 1.03 | 0.895 | 0.963 | 0.892 | 0.903 | 0.972 | 1.17 | 0.994 | 0.937 | 1.04 | 0.962 | 0.835 | 0.977 | 0.968 | 0.889 | 0.973 |
| C#CCOc1ccc(CCNC(=O)C(OCC#C)c2ccc(Cl)cc2)cc1OC (stereo not given) | 0.978 | 0.985 | 1 | 1.05 | 1.04 | 0.935 | 0.953 | 0.982 | 0.951 | 1.02 | 1 | 1.05 | 0.995 | 0.963 | 0.928 | 1.04 | 1.02 | 0.98 | 1.02 | 0.851 |
| CS(=O)(=O)c1ccc(C(=O)C2C(=O)CCCC2=O)c([N+](=O)[O-])c1 | 0.965 | 1 | 0.97 | 0.959 | 1 | 1.07 | 1.02 | 1.02 | 1.06 | 1.04 | 0.957 | 1.06 | 1.04 | 1.07 | 1.04 | 1.07 | 1.04 | 1.04 | 1.01 | 1.03 |
| N#CCNC(=O)c1cnccc1C(F)(F)F | 1.01 | 0.97 | 1.03 | 0.992 | 0.965 | 0.882 | 0.96 | 0.928 | 0.954 | 0.919 | 1.01 | 0.986 | 0.902 | 0.973 | 0.944 | 0.973 | 1.01 | 0.935 | 1.09 | 0.935 |
| CSc1nc(NC(C)C)nc(NC(C)C)n1 | 0.966 | 0.971 | 0.983 | 1.03 | 1.03 | 0.956 | 1.07 | 0.857 | 0.933 | 0.922 | 1.02 | 0.97 | 0.97 | 1.02 | 0.946 | 0.914 | 1.02 | 0.987 | 0.978 | 0.877 |
| CC(Oc1ccc(Oc2ncc(C(F)(F)F)cc2Cl)cc1)C(=O)O (stereo not given) | 0.952 | 0.974 | 0.959 | 0.969 | 1.08 | 1.03 | 1.08 | 0.793 | 1.02 | 0.947 | 0.985 | 1.04 | 1.01 | 0.929 | 0.972 | 1.05 | 0.984 | 0.973 | 1.13 | 0.966 |
| CO/C=C(/C(=O)OC)c1ccccc1Oc1cc(Oc2ccccc2C#N)ncn1 | 0.938 | 0.929 | 0.947 | 1.02 | 0.985 | 1 | 1.08 | 0.868 | 1.1 | 0.903 | 0.834 | 1.03 | 1.04 | 1.09 | 0.99 | 1.03 | 0.975 | 1.01 | 1.13 | 1.01 |
| CC(Oc1ccc(Oc2nc3ccc(Cl)cc3o2)cc1)C(=O)O (stereo not given) | 1.02 | 1.01 | 1.04 | 1.01 | 1.08 | 0.93 | 1.01 | 1.15 | 0.991 | 1.07 | 1.01 | 1.01 | 1.07 | 0.971 | 1.09 | 1.05 | 0.986 | 1.05 | 0.998 | 1.11 |
| CCOc1ccc(C(C)(C)COCc2cccc(Oc3ccccc3)c2)cc1 | 1.01 | 1.02 | 1.02 | 1.04 | 1.01 | 0.801 | 0.816 | 1.02 | 0.901 | 0.979 | 1.04 | 1.06 | 0.965 | 0.785 | 0.958 | 0.929 | 1.04 | 0.881 | 1.05 | 0.942 |
| CC[C@H]1CCC[C@H](O[C@H]2CC[C@H](N(C)C)[C@@H](C)O2)[C@@H](C)C(=O)C2=C[C@@H]3[C@@H](C=C(C)[C@@H]4C[C@@H](O[C@@H]5O[C@@H](C)[C@H](OC)[C@@H](OC)[C@H]5OC)C[C@@H]34)[C@@H]2CC(=O)O1.CC[C@H]1CCC[C@H](O[C@H]2CC[C@H](N(C)C)[C@@H](C)O2)[C@@H](C)C(=O)C2=C[C@H]3[C@@H]4C[C@H](O[C@@H]5O[C@@H](C)[C@H](OC)[C@@H](OC)[C@H]5OC)C[C@H]4C=C[C@H]3C2CC(=O)O1 | 0.972 | 0.977 | 0.979 | 1.08 | 0.832 | 0.89 | 0.999 | 0.772 | 0.855 | 0.699 | 1.36 | 0.95 | 0.711 | 0.859 | 0.951 | 1.06 | 0.985 | 0.965 | 1.14 | 0.832 |
| CSc1nnc(C(C)(C)C)c(=O)n1N | 0.969 | 1.01 | 1.04 | 0.991 | 0.948 | 1.06 | 0.961 | 1.03 | 1.08 | 1.02 | 1 | 1.04 | 1.05 | 1.03 | 1.02 | 1.04 | 1 | 1.02 | 1.03 | 1.02 |
| CCNc1nc(Cl)nc(NC(C)C)n1 | 0.965 | 0.972 | 0.992 | 1.01 | 0.902 | 1.03 | 0.968 | 1.04 | 1.05 | 1.01 | 1.01 | 1.01 | 1 | 1.05 | 0.972 | 1.06 | 1.02 | 1.03 | 0.998 | 1.01 |
